Test results reported in ChEMBL document CHEMBL4513216, “Probing the Open Global Health Chemical Diversity Library for Multistage-Active Starting Points for Next-Generation Antimalarials” (ACS Infect Dis, 2020).
The campaign covered roughly 69,000 compounds. About 8,600 (12%) showed an effect of 50% or more. The full list was thinned out, with strong results kept by preference.

Tested on: Plasmodium berghei
Assay: Screen against P. berghei liver stage (PbLuc), transformed with Luciferase, at 10uM
Assay type: functional, HepG2
Conditions: tested at 10 uM

Row | Compound | INHIBITION
1 | CN1CC(=O)N(c2ccsc2)CC12CCN(S(C)(=O)=O)C2 (stereo not drawn) | -12.2%
2 | Cc1ccc(CN2CCC3(CC2)OC(C(=O)N(C)C)c2ccccc23)o1 (stereo not drawn) | 34%
3 | COc1ncc(C2(O)CCN(Cc3cc(F)cc(F)c3)CC2)c(OC)n1 | 39.7%
4 | CCn1nnc2c1C(COCCN(C)C)CN(c1nncs1)C2 (stereo not drawn) | 57.1%
5 | C[C@@H]1CN(C2CCN(c3ccccc3F)CC2)CC[C@]1(C)O | 7.31%
6 | CN(C)S(=O)(=O)c1ccc(-c2nc(C#N)c(NC3CCCCC3)o2)o1 | 19.8%
7 | Cc1nonc1CC(=O)N1C[C@H]2CC[C@@H](C1)N(Cc1ccccc1)C2=O | 0.139%
8 | Cc1cc(S(C)(=O)=O)c(C)c(S(=O)(=O)NCC2CCC2)c1 | 54.4%
9 | CNc1snc(C)c1C(=O)N1CCCC(n2cccn2)C1 (stereo not drawn) | 46.2%
10 | CCN1CCCCC1C(=O)Nc1cccc(-c2nnc[nH]2)c1 (stereo not drawn) | 19.7%
11 | CCn1nc(C)c2c1cnn2CC(=O)NC(C)c1cccc(OC)c1 (stereo not drawn) | 49.9%
12 | CCc1nsc(N2CCN(C(=O)COc3ccccc3)CC2)n1 | -39.2%
13 | O=C(Nc1ccc(N2CCCC2)nc1)N1CCc2ccccc2C1 | 63.5%
14 | O=C(c1cnccn1)N1CCCC2(CCN(c3ncccn3)C2)C1 (stereo not drawn) | 9.63%
15 | Cc1cc(S(=O)(=O)N2CCCc3cc(Br)ccc32)sc1C(=O)O | 54.3%
16 | CNC(=O)C1(c2cnccn2)CCCN1C(=O)c1cccc(F)c1 (stereo not drawn) | 1.5%
17 | Cc1nc(CO[C@H]2CN(Cc3cccs3)[C@@H]3COC[C@H]23)cs1 | 18.2%
18 | CC(C1CCN(C(=O)c2coc(CN3CCOCC3)c2)CC1)N(C)C (stereo not drawn) | 35.8%
19 | COc1ccccc1CCNC(=O)N1CCC(n2cncn2)CC1 | 16.9%
20 | CS(=O)(=O)N[C@@H]1CN(Cc2ccccc2)C[C@H]1O | 22.8%
21 | COc1ccc(CCCN(C)C(=O)c2cc(Cl)c[nH]2)cc1OC | 16.6%
22 | Cc1nn(C)c(N2CCOCC2)c1CNC(C(N)=O)c1ccccc1 (stereo not drawn) | -32.4%
23 | CCOC(=O)c1cnn(-c2cc(C)ccn2)c1N | -104%
24 | CCCc1cc(C(=O)N2C[C@H](O)[C@@H](N3CCCC3)C2)ccn1 | 55.2%
25 | CC1CCCCN1C(=O)c1coc(COc2cccc3cnccc23)n1 (stereo not drawn) | 68.4%
26 | Cc1[nH]ncc1CCCNC(=O)N1CCCC(c2nncn2C)C1 (stereo not drawn) | -29.8%

Row | Compound | INHIBITION
27 | CN(C)C(=O)C1CCN(C2CCN(CC3CC3)CC2)CC1 | 37.5%
28 | COc1cc(CNCC(O)c2ccc(C)cc2)cc2c1OCCO2 (stereo not drawn) | 21.8%
29 | CCc1ccccc1OC1CN(C(=O)CN(C)Cc2ccncc2)C1 | 58.1%
30 | CCc1nc(CN(C)C2CCN(CC(=O)N3CCOCC3)C2)no1 (stereo not drawn) | 22.3%
31 | Cc1cc(CNc2cncc(C(=O)N(C)C)n2)c2[nH]c(C)c(C)c2c1 | 29.7%
32 | O=C(NCCNc1ccccn1)N1CCC(O)CC1 | 7.585%
33 | COc1ccc(-n2ccc(C(=O)NCCn3ccnc3)n2)cc1 | 5.9%
34 | N#Cc1cccc(OCC(=O)N(Cc2ccncc2)C2CC2)c1 | 59.1%
35 | CC(C)S(=O)(=O)NCc1cccnc1Oc1ccc(F)cc1F | 56.3%
36 | CC(C)CN1C(=O)CC[C@H]2CN(C(=O)Cn3ccc(=O)cc3)CC[C@H]21 | 33.9%
37 | CC(NC(N)=O)C(=O)N(C)Cc1cccc(C(F)(F)F)c1 (stereo not drawn) | 12%
38 | CCn1nc2c(cc1=O)CN(Cc1nc(-c3cccs3)no1)CC2 | 60.5%
39 | N#Cc1ccc(C(=O)O)nc1C=Cc1cccc(Br)c1 | 39.4%
40 | CCC1=NC2(CCC(C(=O)Nc3ccc(F)cc3)CC2)C(=O)N1C (stereo not drawn) | 42.4%
41 | O=C(Nc1nc2c(s1)CN(S(=O)(=O)C1CC1)CC2)c1ccc(=O)[nH]c1 | 31.9%
42 | O=c1[nH]c(N2CCCCC2)nc2c1CCN(Cc1cccnc1)C2 | 8.72%
43 | Cn1ccnc1CN1CCC2(CC1)Cc1ccccc1CNC2=O | 23.6%
44 | CC(C)C(=O)NC1CC2(CCN(CC(=O)N(C)C)CC2)c2ccccc21 (stereo not drawn) | 60.2%
45 | CNc1cc(C)nc(-c2cc(NCCO)nc3[nH]ccc23)n1 | -28.4%
46 | Cc1cccnc1NC(=O)c1ccc(-n2ncc(C#N)c2N)cc1 | 25.6%
47 | Cn1cccc1C(=O)N1CCO[C@@H]2CN(Cc3nccs3)C[C@@H]2C1 | -28.5%
48 | CS(=O)(=O)Cc1noc(CN(Cc2ccco2)c2ccccc2)n1 | 54.4%
49 | O=C(Nc1ccncc1)NC1CCN(c2ccccc2OC(F)F)C1 (stereo not drawn) | 79%
50 | Cc1ccc(CN2C[C@H](N(C)Cc3cncnc3)[C@H]3OCCC[C@H]32)o1 | -3.77%
51 | COCCN1CCCn2c(nc(Cn3cncn3)cc2=O)C1 | 13.6%
52 | Cc1nc(CN2CCC3(CCN(c4cnn(C)c4)C3=O)C2)cs1 (stereo not drawn) | -17.2%

Row | Compound | INHIBITION
53 | CCC(O)CN1CCN(C(=O)c2cc3ccccc3n2CC)CC1 (stereo not drawn) | 1.75%
54 | O=C1NCC(C(=O)Nc2ccc(=O)n(Cc3ccccc3Cl)c2)N1 (stereo not drawn) | 26.8%
55 | COCCOc1cccc(C(=O)N2CCCC(n3cccn3)C2)c1 (stereo not drawn) | 9.94%
56 | CN1Cc2c(C(=O)Nc3cccnc3)ncn2-c2ccccc2S1(=O)=O | 45.1%
57 | COc1cc(CNCc2ccnc(N3CCCC3)c2)cc(OC)c1 | 59.6%
58 | CN(C)S(=O)(=O)c1csc(C(=O)N2CCC(C(N)=O)CC2)c1 | 60.1%
59 | CCc1c(C)n(CC(C)=O)c2nc3ccccc3n2c1=O | 4.66%
60 | Cc1noc(C)c1CCC(=O)N1CCn2cccc2C1C (stereo not drawn) | -19.7%
61 | COc1ccccc1OCC(=O)NS(=O)(=O)c1ccc(F)cc1F | 63.3%
62 | CC(=O)N1CCC(c2nc3ccc(-c4ccnn4C)cn3n2)CC1 | 38.2%
63 | CC(=O)N1CCC(C(=O)NCCc2c[nH]c3cc(C)ccc23)CC1 | 11.9%
64 | CCN(CC1CN(Cc2cccnc2)CCO1)c1cccnn1 (stereo not drawn) | 48.3%
65 | O=C(Nc1ccc(F)cc1)C(c1ccccc1)N1CCOCC1 (stereo not drawn) | -3.94%
66 | Cc1cnc(C)c(N2CC[C@H](N3CCOCC3)[C@H](CCCO)C2)n1 | -12.4%
67 | CC(C)c1ccc(CCC(=O)N2CCOCC2c2ncon2)cc1 (stereo not drawn) | -3.2%
68 | Cc1cc(-c2cnc(N3CCC(O)CC3)nc2C(C)C)on1 | 59.4%
69 | N#Cc1ccccc1C(=O)N1C[C@@H]2CC[C@H]1CN(c1ncccn1)C2 | 12.9%
70 | c1cc(C2CCN(c3cnccn3)CC2)ccn1 | 18.4%
71 | COCCCN(CCOC)Cc1nc2c(cnn2C)c(=O)[nH]1 | 25.1%
72 | CCc1nc(C2CCCN(C(=O)c3ccc4[nH]cnc4c3)C2)no1 (stereo not drawn) | 5.7%
73 | CC1CN(C)c2ccccc2CN1C(=O)c1cc[nH]c(=O)c1 (stereo not drawn) | -18.3%
74 | Cc1nn(C(C)C)c(C)c1NC(=O)c1cccnc1 | 7.18%
75 | COC1COC2(CCN(Cc3ccccc3F)CC2)C1 (stereo not drawn) | 3.25%
76 | O=S(=O)(C1CC1)N1CCC[C@]2(C[C@@H](Oc3ccccn3)CO2)C1 | -49.7%
77 | CCC(C)N(Cc1sccc1C)C(=O)c1ccc2cccnc2n1 (stereo not drawn) | 11.2%
78 | Cc1ccc(-c2nc(CNC3CCc4ncnn4C3)cs2)cc1 (stereo not drawn) | 47.55%

Row | Compound | INHIBITION
79 | COc1cc(C(=O)N2CCC(c3n[nH]c(C)n3)CC2)cc(OC)c1C | 0.914%
80 | CC(C)=CCCC1(C)CCC(=O)N(CCc2csc(N)n2)C1 (stereo not drawn) | 39.3%
81 | Cc1cnc(NCC(C)(C)N2CCN(C)CC2)nc1 | 47.2%
82 | Cc1cnn(CCC(=O)N2CCCC(c3cc(C)[nH]n3)C2)c1 (stereo not drawn) | 45.7%
83 | CCN(CC)Cc1ccc(C(=O)N2CCCC2c2cnn(C)c2)o1 (stereo not drawn) | 57%
84 | CCc1cc(CN(C)C(=O)c2cc(=O)[nH]c(=O)[nH]2)on1 | -34.8%
85 | Cn1ncc2c(N3CCN(C(=O)c4ccsc4)CC3)ncnc21 | 21.6%
86 | CC(c1cc(F)ccc1F)N(C)Cc1nc2c(cnn2C)c(=O)[nH]1 (stereo not drawn) | 16.34%
87 | CCOCCN1CCC(C(=O)c2cc(F)ccc2F)CC1 | 60.5%
88 | CCOCC1CN(Cc2cccnc2)Cc2nn(C)cc21 (stereo not drawn) | -21.4%
89 | O=C(Cc1cccnc1)N1CCC2(CC1)CCN(C1CCOCC1)CC2 | 8.44%
90 | O=C(NC1CCNCC1)C1(N2CCCCC2)Cc2ccccc2C1 | 26.9%
91 | O=C(CN1CCCCC1Cn1cncn1)NC1CCN(C2CC2)CC1 (stereo not drawn) | 70.1%
92 | C1CCC(c2nnc3sc(C4CCCO4)nn23)C1 (stereo not drawn) | 49.4%
93 | Cn1cc(N2CCCC(SCc3ccco3)C2=O)cn1 (stereo not drawn) | 9.79%
94 | O=S1(=O)COCCN1Cc1ccc(F)cc1Cl | 33.9%
95 | Cn1nccc1CNC(=O)CCn1nc(C(F)(F)F)cc1C1CC1 | -49.3%
96 | O=C(C1CCOCC1)N1CCO[C@H]2[C@H](Oc3cccnc3)CC[C@@H]21 | 10%
97 | CCN(Cc1cnn(C)c1)C[C@H]1CC[C@@H](Cc2ccc(C#N)cc2)O1 | 6.33%
98 | CC(C)(C)C(Cn1cccn1)NC(=O)c1ccco1 (stereo not drawn) | 35.2%
99 | COc1ccc(OC2CCN(C(=O)CCc3n[nH]c(C)n3)CC2)cc1 | -4.23%
100 | Cc1cccc(CN2CCCC2c2cncc(Nc3nncs3)n2)c1 (stereo not drawn) | 46.2%
101 | COC(=O)c1ccccc1S(=O)(=O)NC(=O)c1cccc2c1OCCO2 | -7.36%
102 | CC(c1ccncc1)N(CCN(C)C)C(=O)Nc1ccc(Cl)c(Cl)c1 (stereo not drawn) | -32.1%
103 | COc1ccc(C)cc1C(=O)NC1(C#N)CCOCC1 | 42.1%
